PubChem BioAssay (NCATS)
For some assays here: Potency and affinity values are given separately. Active and inactive are the calls of the source.

Experiments:
[1] = Ebola virus entry assay, green fluorescence channel
[2] = Ebola virus entry assay, blue channel fluorescence
[3] = Ebola virus entry assay, green fluorescence channel; remark: listed apart in the source
[4] = Ebola virus entry assay, ratio channel readout
[5] = Ebola virus entry assay, blue channel fluorescence; remark: listed apart in the source
[6] = Ebola virus entry assay, ratio channel
[7] = Ebola virus entry assay, green channel fluorescence
[8] = Ebola virus entry assay, blue channel fluorescence; remark: listed apart in the source
[9] = Ebola virus entry assay, reporter ratio channel; AC50: Channel type: primary unless noted; outcome: Channel type: primary unless noted
[10] = Ebola virus entry assay, blue channel (ratio component)

Measured: efficacy
Wherever efficacy is given: 0% is about no effect.

COc1cc(C(=O)NCc2ccc(OCCN(C)C)cc2)cc(OC)c1OC
inactive: [1] 33.3% | [2] | [3] | [4] | [5] | [6] | [7] | [8] | [9] | [10]

Cc1ccc(C(=O)c2cc(O)c(O)c([N+](=O)[O-])c2)cc1
inactive: [1] 31.1% | [2] | [3] | [4] | [5] | [6] | [7] | [8] | [9] | [10]

COc1cc2c(cc1OC)[C@@H]1CC(=O)[C@@H](CC(C)C)CN1CC2
inactive: [1] 24.3% | [2] | [3] | [4] | [5] | [6] | [7] | [8] | [9] | [10]

CCN(C)C(=O)Oc1cccc([C@H](C)N(C)C)c1
inactive: [1] 11.7% | [2] | [3] | [4] | [5] | [6] | [7] | [8] | [9] | [10]

COC(c1ccccc1)(c1ccccc1)[C@H](Oc1nc(C)cc(C)n1)C(=O)O
inactive: [1] -17.9% | [2] | [3] | [4] | [5] | [6] | [7] | [8] | [9] | [10]

COc1c(C)c2c(c(O)c1C/C=C(\C)CCC(=O)O)C(=O)OC2
inactive: [1] 11.2% | [2] | [3] | [4] | [5] | [6] | [7] | [8] | [9] | [10]

COc1nc(N)nc2c1ncn2[C@@H]1O[C@H](CO)[C@@H](O)[C@@H]1O
inactive: [1] -33.2% | [2] | [3] | [4] | [5] | [6] | [7] | [8] | [9] | [10]

CN(C)CCc1c[nH]c2ccc(CS(=O)(=O)N3CCCC3)cc12
inactive: [1] -14.5% | [2] | [3] | [4] | [5] | [6] | [7] | [8] | [9] | [10]

Oc1cn2c(n1)Nc1ccc(Cl)c(Cl)c1C2
inactive: [1] -19.4% | [2] | [3] | [4] | [5] | [6] | [7] | [8] | [9] | [10]

Cn1c(=O)c2c(ncn2CC(O)CO)n(C)c1=O (stereo not given)
inactive: [1] -15% | [2] | [3] | [4] | [5] | [6] | [7] | [8] | [9] | [10]

CN(C)c1nc(N(C)C)nc(N(C)C)n1
inactive: [1] 14.8% | [2] | [3] | [4] | [5] | [6] | [7] | [8] | [9] | [10]

C[C@@H]1C[C@H]2[C@@H]3CCC4=CC(=O)C=C[C@]4(C)[C@@]3(F)[C@@H](O)C[C@]2(C)[C@@]1(O)C(=O)CO
inactive: [1] -13.7% | [2] | [3] | [4] | [5] | [6] | [7] | [8] | [9] | [10]

O=C(O)CCNC(=O)c1ccc(N=Nc2ccc(O)c(C(=O)O)c2)cc1
inactive: [1] -11.9% | [2] | [3] | [4] | [5] | [6] | [7] | [8] | [9] | [10]

Cc1cccc(Nc2ccccc2C(=O)O)c1C
inactive: [1] 32.2% | [2] | [3] | [4] | [5] | [6] | [7] | [8] | [9] | [10]

CCCCNC(=O)NS(=O)(=O)c1ccc(C)cc1
inactive: [1] -19.2% | [2] | [3] | [4] | [5] | [6] | [7] | [8] | [9] | [10]

CC1(C)O[C@@H]2[C@@H](CO[C@@]3(COS(N)(=O)=O)OC(C)(C)O[C@@H]23)O1
inactive: [1] -13.6% | [2] | [3] | [4] | [5] | [6] | [7] | [8] | [9] | [10]

O=C(OC1C[C@H]2CC[C@@H](C1)[N+]21CCCC1)C(O)(c1ccccc1)c1ccccc1 (stereo not given in full)
inactive: [1] 12.9% | [2] | [3] | [4] | [5] | [6] | [7] | [8] | [9] | [10]

CO[C@@]12[C@H](COC(N)=O)C3=C(C(=O)C(C)=C(N)C3=O)N1C[C@@H]1N[C@@H]12
inactive: [1] 19.7% | [2] | [3] | [4] | [5] | [6] | [7] | [8] | [9] | [10]

CC(=O)CCCCn1c(=O)c2c(ncn2C)n(C)c1=O
inactive: [1] -14.2% | [2] | [3] | [4] | [5] | [6] | [7] | [8] | [9] | [10]

CCCN[C@H]1CCc2nc(N)sc2C1
inactive: [1] -13.1% | [2] | [3] | [4] | [5] | [6] | [7] | [8] | [9] | [10]
